The panel holds about 83,000 compounds, 20% with a hit somewhere; the sample as a whole holds those more often.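 For each line, cells grew in 96-well plates with the test compound present at a single concentration for 48 hours.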 A number with no mark means an inactive call. Activity calls are given as the source filed them.
tested on: A549/ATCC NSCLC; assay: NCI-60 one-dose screen, 48 h (100 = growth as untreated, 0 = no growth, -100 = all killed); conditions: 10 µM unless noted
Protocol: Growth inhibition of the A549/ATCC human Non-Small Cell Lung tumor cell line is measured as a screen for anti-cancer activity. Cells are grown in 96 well plates and exposed to the test compound for 48 hours. Compounds are tested at a single concentration, which is 10^-5 M for most compounds. The reported endpoint is percent growth (GI% or GIPRCNT), where numbers from 0 - 100% represent growth inhibition, and numbers from -100% - 0 represent cell death. For example, a value of 40 represents 60% growth inhibition. A value of 0 means no net growth occurred over the course of the experiment. A value of -40 indicates 40% of cells at the beginning of the experiment died by the end of the experiment. A value of -100 means all cells are dead at the end of the experiment.
NCI-60 Human Tumor Cell Lines Screen was performed using the standard one-dose NCI protocol, which is described in more detail at https://dtp.cancer.gov/discovery_development/nci-60/default.htm.
Compounds with GIPRCNT values below 10 were considered active. Activity score was based on GIPRCNT using the following formula: […]
Score is 0 for GIPRCNT values of 100 or above, 50 for GIPRCNT values of 0, and 100 for GIPRCNT values of -100.

Row | Compound | growth
1 | Fc1cc(-c2cnc3nonc3n2)c(Cl)cc1Cl | 102%
2 | COc1cc(/C=N/NC(=O)Cn2c(-c3ccc(C)o3)nc3ccccc32)ccc1OCc1ccccc1 | 72.9%
3 | Cc1ccc(C)c2c1SC1=NNC(Oc3ccc(Cl)cc3)=C(C#N)C(=N)N12 | 108%
4 | O=C(Nc1cccc(Cl)c1)Nc1ccccc1Cl | 80.8%
5 | CC1=CCC2C1CC=C(C)C(CC[C@H]1[C@@](C)(O)CCC3OC(C)(C)[C@H](OC(=O)c4ccccc4)CC[C@@]31C)C2(C)C (stereo not given in full) | 78.7%
6 | C=C[C@H]1CCC/C=C/[C@@H]2C[C@H](O)C[C@H]2[C@H](O)/C=C/C(=O)O1 | 8.51% (active)
7 | Cc1nn(-c2cccc(Cl)c2)c(C)c1N=Nc1ccc(Br)cc1 | 66.1%
8 | CO[C@H](C(=O)[C@@H](O)[C@@H](C)O)[C@@H]1Cc2cc3cc(O[C@H]4C[C@@H](O[C@H]5C[C@@H](O)[C@H](O)C(C)O5)[C@H](O)C(C)O4)c(C)c(O)c3c(O)c2C(=O)[C@H]1O[C@H]1C[C@@H](O[C@H]2C[C@@H](O[C@H]3C[C@](C)(O)C(=O)C(C)O3)[C@@H](O)C(C)O2)[C@H](O)C(C)O1 (stereo not given in full) | 4.12% (active)
9 | C#Cc1cccc(Nc2nc3cc([N+](=O)[O-])ccc3nc2Nc2ccc(O)cc2)c1 | 11.3%
10 | ClCCn1cnc2c(SCc3ccccc3Cl)ncnc21 | 40.1%
11 | CC[C@H](C)[C@H](N)C(=O)O | 103%
12 | N=C(N)c1ccc(NCCNc2ccc(C(=N)N)cc2)cc1 | 42.2%
13 | CCN(CC)CC(=O)Nc1c(C)cc(C(=O)NN)cc1C | 106%
14 | CC(=O)CC(c1ccc([N+](=O)[O-])cc1)c1c(O)c2ccccc2oc1=O (stereo not given) | 95.7%
15 | CC(=O)OC[C@H]1O[C@@H](n2c(=O)cc(N)[nH]c2=O)C(OC(C)=O)[C@@H]1OC(C)=O (stereo not given in full) | 97.7%
16 | CC(=O)NC1C(O[C@H]2C[C@H]3[C@@H]4CC=C5C[C@@H](O)CC[C@]5(C)[C@H]4CC[C@]3(C)[C@H]2[C@H](C)C(=O)CCC(C)C)OCC(O)C1O (stereo not given in full) | 53.1%
17 | COc1ccc(/C=C/C(=O)CCC(=O)O)cc1OC | 103%
18 | O=S(=O)(Nc1ccc2ccccc2c1)N1CCCCC1 | 68.9%
19 | Cc1cc(O)ccc1Sc1ccccc1[N+](=O)[O-] | 84.9%
20 | CCN1C(=O)/C(=C/N2N=C(c3ccc(Cl)cc3)CC2c2ccc(OC)cc2)SC1=S (stereo not given) | 74.3%

Row | Compound | growth
21 | CC(=O)N1N=C(C2C(=O)N(C)C(=O)N(C)C2=O)CC1c1ccccc1C(=O)O (stereo not given) | 98.4%
22 | COC(=O)C(Br)(C(=O)OC)C(Br)C(Br)C(Br)c1ccccc1 (stereo not given) | 97.9%
23 | CC(C)CCSc1nc(-c2ccc(F)cc2)c(C#N)c(N2CCN(C)CC2)n1 | 65%
24 | OCCN(CCO)c1ccc2ccccc2c1 | 97.7%
25 | Clc1ccccc1CNc1c2ccccc2nc2ccccc12 | 19.2%
26 | COC(=O)CSc1ccc(Cl)cc1 | 98%
27 | COc1cccc(/C=N\Nc2ccc([N+](=O)[O-])cn2)c1O | 57%
28 | CCN(CC)c1ccc(/C=N/NC(=O)C[N+](C)(C)C)cc1 | 100%
29 | ClCc1c(Cl)c(Cl)c(Cl)c(CCl)c1Cl | 94.9%
30 | CCCCCCCCOC(=O)C(C)OC(=O)OCCOCCOC(=O)OC(C)C(=O)OCCCCCCCC (stereo not given) | 102%
31 | CCOC(=O)C#Cc1c(C(=O)OCC)nnn1[C@@H]1O[C@H](COC(C)=O)[C@@H](OC(C)=O)[C@H]1OC(C)=O | 78.3%
32 | C=C1C[C@@]2(C)C(CC[C@]3(C)C2CC=C2C4CC(C)(C)C[C@@H](OC(=O)/C(C)=C\C)[C@]4(C(=O)O)CC[C@]23C)C(C)(C)C1=O (stereo not given in full) | -2.25% (active)
33 | OC(CCCCCCCCC(O)CN1CCc2ccccc2C1)CN1CCc2ccccc2C1 (stereo not given) | 101%
34 | CCOC(=O)C1=C(C(=O)OCC)N(c2cc(OC)c(OC)c(OC)c2)C(N)=C(C#N)C1c1cc(=O)[nH]c2ccccc12 (stereo not given) | 105%
35 | COc1cc(C2CC(=O)Nc3c2cnn3C)cc(OC)c1OC (stereo not given) | 107%
36 | COc1cc(C2CC(c3ccccc3)=NN2C=O)ccc1Oc1nc2c(c(=O)n(C)c(=O)n2C)n1C (stereo not given) | 61.5%
37 | COCc1nc(NS(=O)(=O)c2ccc(N)cc2)nc(C)c1Br | 94%
38 | Cc1cc(-c2ccc(N=Nc3c(S(=O)(=O)O)cc4cc(S(=O)(=O)O)cc(O)c4c3O)c(C)c2)ccc1N=Nc1c(S(=O)(=O)O)cc2cc(S(=O)(=O)O)cc(O)c2c1O | 101%
39 | CC(C)c1nc2ccccc2n1CC(=O)N/N=C/c1cccc(O)c1 | 97.5%
40 | Cc1ccccc1Nc1n[nH]c(Cc2ccccc2)n1 | 100%
